Rows were chosen to be rich in hits. Some 21% of all compounds tested hit in one or more screens of this group.
HCMV antiviral: blocks human cytomegalovirus replication | HFF cells, HCMV-luciferase reporter, 72 h; stronger effect = lower value | activity change, negative = inhibition, % at 57.5 µM | hit rate 4.5% among 410,000 | AID 1259415; in the data active means activity change below about -60%; inconclusive means no clear call, values can overlap the other calls; inactive means above about -39%; further: on the % scale 0 is the no-effect control and ±100 the full control effect
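Cell-based, HFFs, 1000 cells/well, 16 h 37C; cpds in DMSO + HCMV-luc, MOI 1 PFU/cell; 72 h 37C; OneGlo luminescence after 5 min RT; norm. to buffer vs Salinomycin 10uM.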
Pf growth 96h: P. falciparum growth inhibition at 96 hour, primary screen for plastid delayed-death inhibitors; hit rate 6.9% among 320,000; P. falciparum luciferase reporter growth, 96 h; Potency, µM (series often up to 28.7 µM), for the others: at the highest dose activity change, negative = inhibition, actives largely listed as inhibitors; AID 504834; further: potency means the concentration at half of the fitted maximal effect; on the % scale 0 is the no-effect control and ±100 the full control effect
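P. falciparum expressing integrated firefly luciferase, in erythrocytes at 2% hematocrit, 0.05% parasitemia, incubated with compounds 96 h at 37 C, 5% CO2. Growth inhibition read as loss of luminescence; two-generation exposure targets delayed-death apicoplast inhibitors.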
CHX counter: affects cycloheximide protein synthesis inhibition readout, counter-screen; max response, %; cell reporter, cycloheximide protein synthesis inhibition counterscreen; AID 2314; hit rate 12% among 300,000; in the data active means max response mostly above about 13%, no sharp cut-off; inactive means mostly below about 14%; further: read at 38.3 µM for the half of the compounds with a filed dose; 0% is about no effect
Pf growth 48h: inhibits P. falciparum growth in the first generation, 48 h; P. falciparum luciferase growth in erythrocytes, 48 h; Potency, µM (highest dose often 28.7 µM), inactives show at the highest dose activity change, negative = inhibition, actives largely listed as inhibitors; hit rate 5.9% among 310,000; further: potency means the concentration at half of the fitted maximal effect; on the % scale 0 is the no-effect control and ±100 the full control effect
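Luciferase-expressing P. falciparum in infected erythrocytes (2% hematocrit, 0.1% parasitemia final) in RPMI 1640/0.5% Albumax were exposed to compound for 48 hours at 37 C, 5% CO2; growth read as luminescence.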
HCV inh: blocks hepatitis C virus. Potency, µM (highest dose often 41.8 µM), without a hit: at the top dose activity change, negative = inhibition, actives largely listed as inhibitors. Huh7.5.1 HCVcc-Cre infection, luciferase reporter, 44 h. hit rate 3.4% among 340,000; further: potency means the concentration at half of the fitted maximal effect; on the % scale 0 is the no-effect control and ±100 the full control effect
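1,000 cells/well; 4 h culture; + compound; + HCVcc-Cre (~0.5 moi); 44 h; luciferase substrate, RT 15 min; read 15 sec.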
Shiga toxin inh: blocks Shiga toxin action in Vero cells. Vero cells, Shiga toxin protein synthesis inhibition reporter. inhibition, % at 38.7 µM. hit rate 9.2% among 290,000; in the data active means inhibition mostly above about 28%, no sharp cut-off; inactive means mostly below about 43%; further: 0% is about no effect
The depositor's hits bear a star; [ ] = dose if it differs, or a comment. Unless noted, the call rests on the fitted dose curve; in most records, active means well fitted inhibition curve with a large enough effect; inconclusive means small, poorly fitted or top-dose-only effect, or another doubt; inactive means no such curve, though single readings can be large or run the other way.

COc1cccc(C(O)c2nc(-c3ccncc3)cs2)c1 (stereo not drawn) was read as HCMV antiviral -76*.
`O=C1CCN(Cc2ccccc2)CCN1CCOc1ccccc1` gave HCMV antiviral -77*, Pf growth 96h 85%, CHX counter 42*, Pf growth 48h 75%, HCV inh inconclusive and Shiga toxin inh 76*.
O=C(COC(=O)CCc1nc2ccccc2c(=O)[nH]1)NC1CCS(=O)(=O)C1 (stereo not drawn) was read as HCMV antiviral -23, Pf growth 96h 34%, CHX counter 34*, Pf growth 48h 33%, HCV inh 13% and Shiga toxin inh 26.
For Nc1ccccc1C#CC(=O)c1ccccc1 the results were HCMV antiviral -100*, Pf growth 96h 3%, CHX counter -1, Pf growth 48h inconclusive, HCV inh inconclusive and Shiga toxin inh -2.
`O=C(NCCCN1CCCC1=O)c1ccccc1OCc1ccc(Cl)cc1Cl` gave HCMV antiviral -27 and HCV inh -9%.
Cc1ccc(-n2c(SCC(=O)NCc3ccco3)nc3sc(C)c(C)c3c2=O)cc1 was read as HCMV antiviral 4, CHX counter 11, Pf growth 48h -2%, HCV inh inconclusive and Shiga toxin inh 18.
For N#C/C(=C(/O)CSc1nnc(Cc2cccs2)n1C1CCCCC1)c1nc2ccccc2[nH]1 the results were HCMV antiviral 29, Pf growth 96h 65%, CHX counter 12, Pf growth 48h 6.6µM*, HCV inh 24% and Shiga toxin inh 22.
`Cc1oc2ncn(CC(C)C)c(=O)c2c1C(=O)NCCCN(C)Cc1ccccc1` gave HCMV antiviral 5.
For Nc1nnc(CSCc2ccc(F)cc2)s1 the results were HCMV antiviral 20, Pf growth 96h -28%, CHX counter -1, Pf growth 48h 5%, HCV inh -14% and Shiga toxin inh 20.
C=CCc1c(C)nc(SC)nc1Nc1ccc(C(=O)O)cc1 was read as HCMV antiviral -31, Pf growth 96h -4%, CHX counter -4, Pf growth 48h 6%, HCV inh -6% and Shiga toxin inh 2.
`CCOc1ccc(NC(=O)CN(c2ccc([N+](=O)[O-])cc2)S(=O)(=O)c2ccccc2)cc1` gave HCMV antiviral -16, Pf growth 96h 18%, CHX counter -1, Pf growth 48h -21%, HCV inh inconclusive and Shiga toxin inh -7.
COc1ccc2c(c1)c1c(c(=O)n(-c3ccc(F)c(Cl)c3)c(=O)n1Cc1ccccc1C)n2C was read as HCMV antiviral 1.
COc1cccc2cc(C(=O)NCc3ccco3)c(=Nc3ccc(C(=O)O)cc3)oc12 was read as HCMV antiviral -78*, Pf growth 96h inconclusive, CHX counter 76*, HCV inh 13% and Shiga toxin inh 196*.
`O=C(Nc1ccccc1C(=O)Nc1ccccc1C(=O)NCc1ccco1)c1ccco1` gave HCMV antiviral -19, CHX counter 1, Pf growth 48h 8.3µM*, HCV inh -20% and Shiga toxin inh 3.
For Cc1ccc(Nc2n[nH]c(=S)s2)cc1C the results were HCMV antiviral 42.
For Cc1cc(S(=O)(=O)N2CCN(Cc3ccc4c(c3)OCO4)CC2)cc(C)c1N1CCCC1=O the results were HCMV antiviral -96*, Pf growth 96h inconclusive, CHX counter -6, Pf growth 48h 10%, HCV inh 11% and Shiga toxin inh -12.
COc1cccc(C(=O)N2CCN=C2SC)c1 was read as HCMV antiviral 36, Pf growth 96h inconclusive, CHX counter 15, Pf growth 48h inconclusive, HCV inh 6% and Shiga toxin inh -4.
Screening O=C(CN(Cc1ccc(Br)cc1)S(=O)(=O)c1ccccc1)NCC1CCCO1 (stereo not drawn) returned HCMV antiviral inconclusive, Pf growth 96h 17%, CHX counter -2, Pf growth 48h inconclusive, HCV inh -11% and Shiga toxin inh -16.
CC(Oc1ccc(Cl)cc1Cl)C(=O)OCn1nnc2ccccc2c1=O (stereo not drawn) was read as HCMV antiviral 41, Pf growth 96h 14%, CHX counter -6, HCV inh 5% and Shiga toxin inh -14.
For COc1cc(NCc2ccc3nc(N)nc(N)c3c2C)cc(OC)c1OC the results were Pf growth 96h 0.0048µM*, CHX counter 0, Pf growth 48h 0.006µM* and Shiga toxin inh -2.
Screening CCOC(=O)N/N=C\C=C\c1ccco1 returned HCMV antiviral inconclusive, Pf growth 96h inconclusive, CHX counter 0, Pf growth 48h 16%, HCV inh 18% and Shiga toxin inh -7.
For COc1ccc(CSC2=CS(=O)(=O)c3ccccc3N2)cc1 the results were HCMV antiviral -62*, Pf growth 96h -14%, CHX counter 11, Pf growth 48h -31%[5.75 µM], HCV inh -13% and Shiga toxin inh 27.
CCc1nnc(N/N=C/c2cc(Br)c(O)cc2O)n1N was read as HCMV antiviral -14, Pf growth 96h -3%, CHX counter 13*, Pf growth 48h inconclusive, HCV inh -9% and Shiga toxin inh 24*.
For O=C(/C=C/c1ccc(F)cc1)Nc1nc2ccccc2[nH]1 the results were Pf growth 96h 3%, CHX counter 37*, Pf growth 48h 251%, HCV inh 1% and Shiga toxin inh 77*.
`O=C(Nc1ccccc1F)C1CC1c1ccccc1` (stereo not drawn) gave HCMV antiviral -19, Pf growth 96h 15%, CHX counter 12, Pf growth 48h 20%, HCV inh -8% and Shiga toxin inh 41*.
For COc1cc(C(=O)O)c2ccccc2n1 the results were HCMV antiviral inconclusive, Pf growth 96h -8%, CHX counter 0, Pf growth 48h 15%, HCV inh 17% and Shiga toxin inh -8.
For O=c1c2ccccc2nc(-c2ccccc2Cl)n1O the results were HCMV antiviral -31, Pf growth 96h inconclusive, CHX counter -6, Pf growth 48h inactive, HCV inh 3% and Shiga toxin inh -10.
For CCN1C(=O)[C@H]2[C@@H](c3ccc(SC4CCCCC4)cc3)N3CCCC[C@@]3(C(=O)OC)[C@H]2C1=O the results were HCMV antiviral 10, Pf growth 96h inconclusive, Pf growth 48h inconclusive and HCV inh 19%.
For CCc1ccc(CN(Cc2cccnc2)C(=O)/C=C/c2ccc(OC)cc2)cc1 the results were HCMV antiviral 98, Pf growth 96h inconclusive, CHX counter 25*, Pf growth 48h 8.3µM*, HCV inh inconclusive and Shiga toxin inh 34*.

Screening data (PubChem BioAssay)
